FBPA Giardia inh: blocks Giardia fructose-bisphosphate aldolase activity; A8B2U2; Potency, µM (top dose mostly 59.6 µM), without a hit: at the top dose activity, negative = inhibition, most hits filed as inhibitors; AID 2451; hit rate 0.71% among 290,000; purified Giardia FBPA; note: potency is the fitted concentration of half-maximal effect; nearly all actives have a fitted effect of over 55% in size
Target sequence (A8B2U2 whole entry, looked up): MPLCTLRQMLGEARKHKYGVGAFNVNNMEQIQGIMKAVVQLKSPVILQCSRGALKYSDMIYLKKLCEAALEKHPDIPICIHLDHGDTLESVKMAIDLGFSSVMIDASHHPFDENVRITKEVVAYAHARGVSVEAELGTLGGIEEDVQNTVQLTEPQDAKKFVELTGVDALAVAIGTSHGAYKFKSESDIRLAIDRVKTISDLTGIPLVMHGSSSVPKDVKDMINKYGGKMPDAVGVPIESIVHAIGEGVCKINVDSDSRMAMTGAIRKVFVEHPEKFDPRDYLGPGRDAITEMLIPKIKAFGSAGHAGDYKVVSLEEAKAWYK
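40 nM FBPA preincubated 10 min at RT with compound (up to 57.5 uM final), then substrate plus GAPDH/TPI/NAD/arsenate coupling and diaphorase/resazurin added. Fluorescence read after 20 min at RT, 525/598 nm.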
HCMV antiviral: blocks human cytomegalovirus replication. HFF cells, HCMV-luciferase reporter, 72 h; stronger effect = lower value. activity change, negative = inhibition, % at 57.5 µM. hit rate 4.5% among 410,000; in the data active = activity change below about -60%; inconclusive = no clear call, values can overlap the other calls; inactive = above about -39%
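Steps: HFFs plated, 16 h 37C; compounds added; HCMV-luciferase added to MOI 1 PFU/cell; 72 h 37C; OneGlo reagent, 5 min room temperature; luminescence read, normalized to controls.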
Pf growth 96h: P. falciparum growth inhibition at 96 hours | P. falciparum luciferase reporter growth, 96 h | Potency, µM (top dose mostly 28.7 µM), inactives show at the highest dose activity change, negative = inhibition, most hits filed as inhibitors | hit rate 6.9% among 320,000 | AID 504834; note: potency is the fitted concentration of half-maximal effect
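Infected RBCs, 2% Hct / 0.05% parasitemia final; luciferase-reporter P. falciparum; cpd 96 h, 37 C, 5% CO2; luciferase detection reagent; luminescence.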
Sm TGR block: S. mansoni TGR enzyme inhibition; Q962Y6; purified TGR, DTNB reduction, TNB absorbance 405 nm; Potency, µM (top dose mostly 114 µM), for inactives: at the top dose activity change, negative = inhibition, usual class: inhibitors; hit rate 3% among 360,000; note: potency is the fitted concentration of half-maximal effect; nearly all actives have a fitted effect of over 60% in size
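First, TGR (20 nM dispensed) and NADPH were mixed with compound. Second, a 15 min room-temperature incubation followed. Third, further NADPH and then DTNB were added to start the reaction. Finally, TNB absorbance was monitored kinetically.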
Pf growth 48h: inhibits P. falciparum growth in the first generation, 48 h. Potency, µM (top dose mostly 28.7 µM), for the others: at the highest dose activity change, negative = inhibition, actives largely listed as inhibitors. AID 504832. P. falciparum luciferase growth in erythrocytes, 48 h. hit rate 5.9% among 310,000; note: potency is the fitted concentration of half-maximal effect
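Cell-based growth assay: transgenic P. falciparum expressing firefly luciferase, cultured in red cells within RPMI 1640 containing 0.5% w/v Albumax, 24 mM bicarbonate and gentamycin. A drop in luciferase activity indicates inhibition.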
Active calls of the source: *; [ ] = dose if it differs, or a comment. An excerpt weighted towards active compounds, which were near 14% of everything screened. Unless noted, calls come from the whole dose curve; as a rule, active = well fitted curve in the direction sought with a large enough effect; inconclusive = small, poorly fitted or top-dose-only effect, or another doubt; inactive = no such curve, though single readings can be large; an effect the other way counts as inactive or inconclusive. % is set by controls: 0 for no effect and ±100 for the full control effect.

Results for CCCC(C)C(=O)Nc1nc(C)c(-c2csc(Nc3cc(OC)ccc3OC)n2)s1 (stereo not drawn) ?
FBPA Giardia inh: -1%; HCMV antiviral: inconclusive; Pf growth 96h: 9.3µM*; Sm TGR block: 2%; Pf growth 48h: 6.6µM*

How did COCCN1C(=O)CCC1(C)C(=O)Nc1c(C)cccc1C (stereo not drawn) do in these assays?
HCMV antiviral: 32

How did Cc1ccc(S(=O)(=O)N2CCN=C2SC(C)c2ccccc2)cc1 (stereo not drawn) do in these assays?
HCMV antiviral: 5; Pf growth 96h: inconclusive; Sm TGR block: -2%; Pf growth 48h: -4%

What do the screens show for `Cc1cccc(C)c1-n1nnnc1C(c1cccc2ccccc12)N1CCN(C/C=C/c2ccccc2)CC1` (stereo not drawn)?
HCMV antiviral: -7

How did CCSc1nnc(NC(=O)C(C(F)(F)F)C(F)(F)F)s1 do in these assays?
FBPA Giardia inh: 1%; HCMV antiviral: -2; Pf growth 96h: inconclusive; Sm TGR block: 40µM*; Pf growth 48h: -7%

What do the screens show for `CC(=O)C1=NOC2C(=O)N(c3ccccc3)C(=O)C12` (stereo not drawn)?
FBPA Giardia inh: -2%; HCMV antiviral: 20; Pf growth 96h: 17%; Sm TGR block: 11µM*; Pf growth 48h: 44%

Results for CCOc1cc(/C=N/n2cnnc2)ccc1O ?
FBPA Giardia inh: 8%; HCMV antiviral: 72; Pf growth 96h: 15%; Sm TGR block: 1%; Pf growth 48h: 17%

How did CN(C)c1ccc(C=c2c3ccccc3n3c2c2ccccc2[n+]3C)cc1 do in these assays?
HCMV antiviral: -98*

What do the screens show for `COc1cccc(OCCn2cc(C(=O)c3ccco3)c3ccccc32)c1`?
FBPA Giardia inh: -1%; HCMV antiviral: 2; Pf growth 96h: 0%; Sm TGR block: inconclusive; Pf growth 48h: 1.9µM*

How did O=C(NNC(=O)c1cc(-c2ccccc2)nc2ccccc12)Nc1cccc(Cl)c1 do in these assays?
FBPA Giardia inh: 0%; HCMV antiviral: inconclusive; Sm TGR block: 1%; Pf growth 48h: -21%

How did Cc1cn(C)c(CC(=O)NCc2ccc(F)cc2)c1C(=O)O do in these assays?
HCMV antiviral: 1; Sm TGR block: -2%

How did C[C@]12CCC(=O)C[C@H]1CC[C@@H]1[C@@H]2CC[C@]2(C)[C@@H](O)CC[C@@H]12 do in these assays?
Pf growth 96h: inconclusive; Sm TGR block: 10%; Pf growth 48h: inconclusive

How did C=CCNC(=S)Nc1ccccc1 do in these assays?
FBPA Giardia inh: 2%; HCMV antiviral: -15; Pf growth 96h: 38%; Sm TGR block: -19%; Pf growth 48h: 1%

Results for CCCOC1OC(=O)c2c1ccc(OC)c2OC (stereo not drawn) ?
FBPA Giardia inh: 3%; HCMV antiviral: 21; Pf growth 96h: 5.2µM*; Sm TGR block: -1%; Pf growth 48h: 18%

How did O=C(COc1ccccc1F)Nc1c2c(nn1-c1ccccc1)CS(=O)(=O)C2 do in these assays?
FBPA Giardia inh: 7%; HCMV antiviral: 26; Pf growth 96h: inconclusive; Sm TGR block: -14%; Pf growth 48h: inconclusive

What do the screens show for `Cc1ccc(OCCCCCCN2CCNCC2)c(Br)c1`?
HCMV antiviral: -63*

Results for Oc1ccc2c3c1O[C@H]1c4oc5ccccc5c4C[C@]4(O)[C@H](C2)N(CC2CC2)CC[C@@]314 ?
FBPA Giardia inh: 4%

How did Cc1cccc(S(=O)(=O)N[C@H]2CC[C@@]34CCCN3C(=O)CCC[C@H]4[C@H]2C)c1 do in these assays?
HCMV antiviral: -6

What do the screens show for `COc1ccccc1Oc1ccc(NC(=O)c2ccccc2C)cc1`?
FBPA Giardia inh: -6%; HCMV antiviral: -5; Pf growth 96h: inconclusive; Sm TGR block: 0%; Pf growth 48h: -22%[1.15 µM]

What do the screens show for `O=C(Nc1cccc(S(=O)(=O)c2cccc(NC(=O)c3ccco3)c2)c1)c1ccco1`?
FBPA Giardia inh: -4%; HCMV antiviral: -69*; Pf growth 96h: 12µM*; Sm TGR block: 1%; Pf growth 48h: 13µM*

What do the screens show for `CCC1=C2CC[C@H]3C(=O)N(C)C(=O)[C@H]3[C@H]2[C@@]2(C)C(=NCc3ccccc3)OC(=O)N2C1=O`?
FBPA Giardia inh: 2%

Results for O=S(=O)(c1ccc(NC(=S)NN=Cc2ccccc2O)cc1)N1CCCCC1 ?
HCMV antiviral: -61*

How did Cc1c(C)n2c(SCC(=O)Nc3ccc4c(c3)OCCO4)nnc2[nH]c1=O do in these assays?
HCMV antiviral: -14; Pf growth 96h: inconclusive; Sm TGR block: -2%; Pf growth 48h: 9.3µM*

How did CN(c1cccc(Cl)c1)S(=O)(=O)c1cccc(C(=O)Nc2nc3ccccc3[nH]2)c1 do in these assays?
FBPA Giardia inh: 13%; HCMV antiviral: -99*; Pf growth 96h: inconclusive; Sm TGR block: 6%; Pf growth 48h: 15µM*

Results for CCCc1nn2c(=O)cc(CSCC(=O)Nc3nnc(C(C)C)s3)nc2s1 ?
HCMV antiviral: inconclusive; Pf growth 96h: 12µM*; Sm TGR block: -1%; Pf growth 48h: -14%

What do the screens show for `COc1ccc2c(c1)C=C(CN1CCN(C(C)C)C(CCO)C1)CO2` (stereo not drawn)?
FBPA Giardia inh: 0%; HCMV antiviral: -5; Pf growth 96h: 446%; Sm TGR block: -6%; Pf growth 48h: -20%

How did Cc1ccn2c(Nc3ccccc3C)c(-c3ccccn3)nc2c1 do in these assays?
FBPA Giardia inh: inconclusive; HCMV antiviral: -81*; Pf growth 96h: -15%; Sm TGR block: -4%; Pf growth 48h: inconclusive

Results for Oc1[nH]c2ccccc2c1N=NC(=S)NCC1CCCO1 (stereo not drawn) ?
FBPA Giardia inh: -4%; HCMV antiviral: 8; Pf growth 96h: inconclusive; Sm TGR block: 16%; Pf growth 48h: inconclusive

How did CC(=O)c1ccccc1C(=O)N1CCCC(C(=O)c2ccc(C(F)(F)F)cc2)C1 (stereo not drawn) do in these assays?
FBPA Giardia inh: -4%; HCMV antiviral: 18; Pf growth 96h: 52%; Sm TGR block: 40µM*; Pf growth 48h: -1%

How did O=[N+]([O-])c1ccc(N2CCN(C(=S)Nc3ccccc3)CC2)cc1 do in these assays?
FBPA Giardia inh: 4%; HCMV antiviral: inconclusive; Pf growth 96h: -15%; Sm TGR block: 5%; Pf growth 48h: 2.1µM*

What do the screens show for `Cc1nn2c(=O)cc(CSCC(=O)Nc3ccccc3Cl)nc2s1`?
HCMV antiviral: inconclusive; Pf growth 96h: 12µM*; Sm TGR block: -6%; Pf growth 48h: 9%

Results for O=S(=O)(Nc1ncccn1)c1ccc(NC(=S)Nc2ccc(Cl)cc2)cc1 ?
FBPA Giardia inh: -13%; HCMV antiviral: -64*; Pf growth 96h: 5%; Sm TGR block: inconclusive; Pf growth 48h: inconclusive

Results for Cc1ccccc1-c1ccc2ncnc(N(C)Cc3ccco3)c2c1 ?
FBPA Giardia inh: -5%

What do the screens show for `COC(=O)C1=C(C)N(Cc2ccc(C(F)(F)F)cc2)C(=NCc2ccccc2)NC1c1cccc(Cl)c1` (stereo not drawn)?
HCMV antiviral: -100*
